Screening data as filed in PubChem.
This is a sample that favours compounds with a hit; in the whole collection about 7.9% have one here.
HCMV inh: qHTS Assay for inhibitors of the human cytomegalovirus (HCMV); HFF cells, HCMV-luciferase reporter, 72 h; hits give low values; activity change, negative = inhibition, % at 57.5 µM; actives 4.5% (n = 410,000); in the data active = activity change below about -60%; inconclusive = no clear call, values can overlap the other calls; inactive = above about -39%
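Two-dose cell screen: HFF monolayers treated with compounds and infected with luciferase-expressing HCMV at 1 PFU/cell, 72 h at 37C, then lysed for luciferase measurement.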
Lassa entry inh: qHTS for Inhibitors of binding or entry into cells for Lassa Virus; Lassa virus pseudotype entry inhibition, cell reporter; Potency, µM (highest dose often 37.9 µM), for inactives: at the top dose activity change, negative = inhibition, most hits filed as inhibitors; actives 1.2% (n = 300,000); AID 540256, 2011; calls by dose curve; tested in HEK293 cells; also: potency is read from the fitted curve at half-maximal effect; nearly all actives have a fitted effect of over 50% in size
MARV entry inh: qHTS for inhibitors of binding or entry into cells for Marburg Virus. Marburg virus pseudotyped entry inhibition, cell reporter. Potency, µM (series often up to 37.8 µM), for inactives: top-dose activity change, negative = inhibition, actives largely listed as inhibitors. actives 1.8% (n = 300,000). AID 540276, 2011; calls by dose curve; tested in HEK293 cells; also: potency is read from the fitted curve at half-maximal effect
HCV inh: qHTS Assay for Inhibitors of Hepatitis C Virus (HCV). Huh7.5.1 HCVcc-Cre infection, luciferase reporter, 44 h. actives 3.4% (n = 340,000). Potency, µM (top dose mostly 41.8 µM), for the others: at the highest dose activity change, negative = inhibition, usual class: inhibitors. AID 651820, 2012; active = well fitted inhibition curve with a large enough effect; inconclusive = small, poorly fitted or top-dose-only effect, or another doubt; inactive = no such curve, though single readings can be large or run the other way; also: potency is read from the fitted curve at half-maximal effect
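Whole-lifecycle infectious HCVcc-Cre system; cells 1,000/well, compound then virus (~0.5 moi) added 4 h after plating, 44 h culture. Luciferase read 15 sec following 15 min substrate incubation, room temp.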
FMDV inh: High Throughput Screening for Foot and Mouth Disease Virus Antivirals | AID 1159524, 2015 | FMDV antiviral cell-based qHTS | actives 1.2% (n = 410,000) | Potency, µM (series often up to 57.9 µM), for the others: at the top dose activity change, negative = inhibition, most hits filed as inhibitors; calls by dose curve; tested in HEK293T cells; also: read-out not given here; potency is read from the fitted curve at half-maximal effect; nearly all actives have a fitted effect of over 45% in size
The depositor's hits bear a star; [ ] = dose if it differs, or a comment. % is scaled to controls: 0 for no effect and ±100 for the full control effect.

`COc1ccc(Nc2nc(N3CCCC3)nc(N3CCCC3)n2)c(OC)c1` gave HCMV inh -92.4*, Lassa entry inh -19.4%, MARV entry inh 2.06µM*, HCV inh 10µM* and FMDV inh -16.2%.
Screening CCc1ccccc1N1C(=O)N(Cc2ccccc2C)c2ccccc2S1(=O)=O returned HCMV inh -105.3*, Lassa entry inh inconclusive and FMDV inh 17.0%.
C/C(=N\NC(=O)COc1ccc(C(C)(C)C)cc1)c1ccc(-n2ccnc2)cc1 was read as HCMV inh 47.6, Lassa entry inh inconclusive, MARV entry inh 7.9%, HCV inh -27.4% and FMDV inh inconclusive.
`CCc1cc(=O)[nH]c(SCc2nc(-c3ccc(C(F)(F)F)cc3)no2)n1` gave HCMV inh 57.9, Lassa entry inh 17.6%[46.1 µM] and FMDV inh inconclusive.
`O=C(CSc1nnc(-c2ccncc2)n1Cc1ccco1)Nc1nc(-c2ccccc2)cs1` gave HCMV inh -5.2, Lassa entry inh -19.9%, MARV entry inh inconclusive, HCV inh 10µM* and FMDV inh 17.8µM*.
CS(=O)(=O)Nc1ccc(-c2cncc3nccn23)cc1 was read as HCMV inh -9.8 and FMDV inh -17.1%.
CCOc1ccc(/C=C/c2nc(C#N)c(Nc3ccc(OC)cc3)o2)cc1 was read as HCMV inh inconclusive, Lassa entry inh -22.0%[46.1 µM], MARV entry inh 4.2%[46.1 µM] and FMDV inh -10.0%.
NC(=S)NN=C1c2cc(Cl)ccc2-c2c1cc(Cl)cc2[N+](=O)[O-] was read as Lassa entry inh 0.3%, MARV entry inh -23.9%, HCV inh inconclusive and FMDV inh 20µM*.
`O=C(NC(c1ccccc1)c1cc(Cl)c2cccnc2c1O)c1cccnc1` (stereo not given) gave HCMV inh -99.9*, Lassa entry inh -13.6%, MARV entry inh -22.8% and HCV inh -12.5%.
Screening Cc1cc(-c2ccccc2)nc(N2CCN(c3ccccn3)CC2)n1 returned HCMV inh -2.5, Lassa entry inh 4.61µM*, MARV entry inh 9.2µM* and HCV inh inconclusive.
For COCCCn1c(=O)c2ccccc2n(CC(=O)NC2CCCCC2)c1=O the results were HCMV inh 10.7, Lassa entry inh 19.4%, MARV entry inh -1.5%[46.1 µM], HCV inh 11.4% and FMDV inh -5.1%.
For CCOc1ccc(NC(=O)Nc2c(C)n(C)n(-c3ccccc3)c2=O)cc1 the results were HCMV inh 2.9, Lassa entry inh -3.0%[46.1 µM], MARV entry inh 0.5%[46.1 µM], HCV inh 3.8% and FMDV inh 16.3%.
`Cc1ccc(C)c(NC(=O)CCc2nc(-c3ccc(C(C)(C)C)cc3)no2)c1` gave HCMV inh -30.6, Lassa entry inh -3.8%[46.1 µM], MARV entry inh -13.6%[46.1 µM] and FMDV inh -11.9%.
Screening Cc1ccc(S(=O)(=O)Nc2ccc3c(c2)CCCN3C(=O)c2cccs2)cc1 returned HCMV inh -33.8, Lassa entry inh inconclusive and FMDV inh -17.4%.
For COc1ccc(S(=O)(=O)N2CCCCC2)cc1N(C)S(=O)(=O)c1ccccc1 the results were HCMV inh 20.4, Lassa entry inh 4.2%, MARV entry inh inconclusive and FMDV inh -1.2%.
CC(C)c1ccc(NC(=O)CSc2nc3ncccc3[nH]2)cc1 was read as HCMV inh -25.7, HCV inh inconclusive and FMDV inh -17.0%.
Cc1ccc2[nH]c(=O)c3cc(C(=O)NCCc4ccc(Cl)cc4)sc3c2c1 was read as HCMV inh -10.9, Lassa entry inh -8.3%[46.1 µM], MARV entry inh 10.3%[46.1 µM] and FMDV inh -14.4%.
Cc1cncn1CCc1nc2c3ccccc3nc(SCC(=O)Nc3ccc(F)cc3)n2n1 was read as HCMV inh -5.4, Lassa entry inh 6.7%[46.1 µM] and FMDV inh -10.8%.
For COc1ccc2ncn(-c3cc(OC(C)c4ccccc4Cl)c(C(N)=O)s3)c2c1 (stereo not given) the results were Lassa entry inh 0.0996µM*.
`CN1CCN(CC2(O)CCN(S(=O)(=O)c3ccc(Cl)cc3)CC2)CC1` gave HCMV inh -68.7*, Lassa entry inh 4.3%, MARV entry inh inconclusive, HCV inh -7.8% and FMDV inh -24.0%.
`CCOC(=O)c1sc(NC(=O)c2cccc(S(=O)(=O)N3CCc4ccccc43)c2)c(C#N)c1C` gave HCMV inh -98.9*, HCV inh 10µM* and FMDV inh inconclusive.
`CC(C)(C)NC[C@H](O)COc1cccc2c1CCCC2=O` gave HCMV inh -7.1, HCV inh 11.9% and FMDV inh -0.9%.
`CN(C(=O)c1ccc(F)cc1)c1ccc(OCC(=O)Nc2ccccc2C(=O)O)cc1` gave HCMV inh inconclusive, Lassa entry inh -2.7%, MARV entry inh -3.4%, HCV inh -19.7% and FMDV inh -5.8%.
Screening COc1ccc(-c2noc(CSCC(=O)Nc3ccc(C)cc3Br)n2)cc1OC returned HCMV inh 6.9, Lassa entry inh -19.3%[46.1 µM] and FMDV inh -0.3%.
Screening CCCOC(=O)C1=C(C)NC2=C(C(=O)C(C(=O)OC)C(C)C2)C1c1ccc(N(CC)CC)cc1 (stereo not given) returned HCMV inh 33.3, Lassa entry inh inconclusive, MARV entry inh inconclusive, HCV inh 10µM* and FMDV inh 8.1%.
Screening Cc1cc(C)cc(NC(=O)[C@H](Cc2c[nH]c3ccccc23)NC(=O)[C@@H]2Cc3ccccc3CN2)c1 returned HCV inh inconclusive and FMDV inh -29.1%.
Screening CN(C)c1ccc(C(=O)c2ccc(O)cc2O)cc1 returned HCMV inh 150.3, Lassa entry inh -18.1%, MARV entry inh 9.9%, HCV inh -20.6% and FMDV inh 3.1%.
For Cc1ccc(N(C)S(=O)(=O)c2cccc(C(=O)OCC(=O)N(C)Cc3ccccc3)c2)cc1 the results were HCMV inh 45.3 and FMDV inh 28.2µM*.
`O=C(Nc1ccc2c(c1)OCCO2)C1CCCN(S(=O)(=O)c2cccc3nsnc23)C1` (stereo not given) gave HCMV inh -77.5*, Lassa entry inh -29.7%, MARV entry inh -4.4% and HCV inh inconclusive.
Screening Nc1ccccc1NC(=O)OCc1ccccc1 returned HCMV inh -15.1.
For O=C(NCc1cccnc1)c1cc(Sc2ccc(F)cc2F)nc2ccccc12 the results were HCMV inh -64.3*, Lassa entry inh inconclusive, MARV entry inh 11.2µM*, HCV inh 10µM* and FMDV inh inconclusive.
For O=C(CSc1nc2ccsc2c(=O)n1Cc1ccc(C(=O)O)cc1)NCC1CCCO1 (stereo not given) the results were HCMV inh -9.7, Lassa entry inh 17.4%, MARV entry inh 0.3%, HCV inh 3.1% and FMDV inh -6.5%.
